NPC1 prom act: qHTS Assay for NPC1 Promoter Activators; Potency, µM (doses to about 9.22 µM), without a hit: at the top dose activation, hits mostly activators; Huh7 NPC1 promoter luciferase reporter, 24 h; actives 2.4% (n = 320,000); further: % of control where 0% means no effect; nearly all actives have a fitted effect of over 60% in size
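Luciferase expression driven by the NPC1 promoter was measured in stably transfected Huh7 cells after a 24 h compound incubation, using a luciferase reagent and a luminescence read.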
SMN2 splice enh: qHTS Assay for Enhancers of SMN2 Splice Variant Expression | AID 1458, 2008 | Potency, µM (highest dose often 46.1 µM), for the others: at the highest dose activity change, positive = activation, most hits filed as activators | HEK293 SMN2-luciferase splicing reporter, luminescence, 30-36 h | actives 2.8% (n = 210,000); further: % of control where 0% means no effect; nearly all actives have a fitted effect of over 55% in size
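HEK293 cells carry an SMN2 minigene-luciferase reporter in which exon 7 inclusion puts luciferase in frame. Cells were seeded at 2000 cells/well, attached for 10-12 hours, then exposed to compounds for 30-36 hours at 37C before ONE-Glo luminescence.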
ELG1 genotox: qHTS screen for small molecules that induce genotoxicity in human embryonic kidney (HEK293T) cells expressing luciferase-tagged ELG1; HEK293T ELG1-luciferase reporter, luminescence, 16 h; Potency, µM (doses to about 46 µM), for inactives: at the highest dose activity change, positive = activation, actives largely listed as activators; actives 1.3% (n = 330,000); further: % of control where 0% means no effect; nearly all actives have a fitted effect of over 60% in size
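HEK293T cells expressing luciferase-tagged ELG1 were treated with compound or DMSO for 16 hr at 37°C. Luciferase activity was then read after 30 min with ONE-Glo at room temperature; rising signal flags genetic stress.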
Rab9 promoter act: qHTS Assay for Rab9 Promoter Activators. Huh7 Rab9 promoter-luciferase reporter, luminescence, 24 h. Potency, µM (series often up to 9.22 µM), inactives show at the top dose activation, negative = inhibition, actives largely listed as activators. actives 2.8% (n = 320,000); further: % of control where 0% means no effect; nearly all actives have a fitted effect of over 60% in size
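Huh7 cells stably carrying Rab9 promoter–luciferase reporter, plated 1500 cells/well, compound added after 2 h and incubated 24 h at 37 °C; luciferase luminescence then read after 10 min with detection reagent.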
FLuc counter: qHTS profiling assay for firefly luciferase inhibitor/activator using purifed enzyme and Km concentrations of substrates (counterscreen for miR-21 project). Luciferin 4-monooxygenase (Photinus pyralis), P08659. purified FLuc, Km substrates, luminescence inhibition. Potency, µM (titrated, usually from 57.5 µM), for the others: top-dose activity change, negative = inhibition, actives largely listed as inhibitors. actives 6.9% (n = 360,000). AID 588342, 2011;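 further: plate controls were vehicle for no effect and reference inhibitor for full effect; nearly all actives have a fitted effect of over 55% in size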
Target sequence (P08659 whole entry, looked up): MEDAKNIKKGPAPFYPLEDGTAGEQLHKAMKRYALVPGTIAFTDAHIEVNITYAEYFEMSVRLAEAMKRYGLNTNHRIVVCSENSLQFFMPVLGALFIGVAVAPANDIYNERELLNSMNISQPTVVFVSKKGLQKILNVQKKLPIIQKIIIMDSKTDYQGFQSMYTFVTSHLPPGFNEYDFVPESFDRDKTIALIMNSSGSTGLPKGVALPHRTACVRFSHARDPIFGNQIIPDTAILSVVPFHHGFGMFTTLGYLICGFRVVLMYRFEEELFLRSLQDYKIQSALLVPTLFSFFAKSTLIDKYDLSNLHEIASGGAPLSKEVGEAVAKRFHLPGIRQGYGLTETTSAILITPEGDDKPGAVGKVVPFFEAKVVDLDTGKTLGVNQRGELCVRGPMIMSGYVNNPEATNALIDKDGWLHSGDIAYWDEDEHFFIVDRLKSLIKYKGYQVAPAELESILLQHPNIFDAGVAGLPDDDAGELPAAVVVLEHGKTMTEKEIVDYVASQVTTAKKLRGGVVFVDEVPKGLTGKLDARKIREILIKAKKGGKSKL
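Purified P. pyralis luciferase (10nM final) with 10uM D-luciferin and 10uM ATP (Km levels) in 50mM Tris acetate pH 7.5, 10mM Mg acetate, 0.01% Tween-20, 0.05% BSA; qHTS 6-point titration, ~60 µM downward; luminescence read.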
KinaseGlo FLuc: Counterscreen for Luciferase (Kinase-Glo TM) Inhibition. Luciferin 4-monooxygenase (Photuris pensylvanica), Q27757. Kinase-Glo luciferase, ATP luminescence, 8 min. Potency, µM (highest dose often 38.3 µM), without a hit: at the top dose activity change, negative = inhibition, hits mostly inhibitors. actives 0.28% (n = 200,000); further: on the % scale 0 is the no-effect control and ±100 the full control effect; nearly all actives have a fitted effect of over 60% in size
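Luminescence was the read-out, taken after 8-minute incubation at ambient temperature. Luciferase turned over luciferin with 10 uM ATP in imidazole pH 7.2 buffer containing KCl, MgCl2, Tween 20 and BSA.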
The depositor's hits bear a star; ? = inconclusive; . = no result shown. This is a sample that favours compounds with a hit; in the whole collection about 7.3% have one here. The call rests on the fitted dose curve; in most records, active means well fitted curve in the direction sought with a large enough effect; inconclusive means small, poorly fitted or top-dose-only effect, or another doubt; inactive means no such curve, though single readings can be large; an effect the other way counts as inactive or inconclusive. Potency means the concentration at half of the fitted maximal effect.

SMILES	NPC1 prom act	SMN2 splice enh	ELG1 genotox	Rab9 promoter act	FLuc counter	KinaseGlo FLuc
Cc1ccc(C)c(/C=N/Nc2nc3ccccc3c(=O)n2O)c1	6%	.	4%	2%	13µM*	.
COc1ccc(/C=N/Nc2nc(-c3ccc(C)cc3)c(NC(C)=O)s2)cc1	10%	.	7%	-2%	5.4µM*	.
Oc1ccc(/C=N/N=C/c2ccc(O)cc2)cc1	-2%	-4%	4%	-15%	7.6µM*	-1%
COc1ccc2c(c1)CCc1c(C(=O)Nc3ccc(OC)cc3OC)noc1-2	.	8%	.	.	-6%	.
Cc1c(C(=O)OCC(=O)Nc2ccc(N3CCOCC3)cc2)oc2ccccc12	4%	.	-6%	-3%	4%	.
C/C(=N\Nc1ccc(Cl)c(C(=O)O)c1)c1cccs1	?	.	5%	?	?	.
Cc1noc(C)c1-c1cc(NC2CC2)ncn1	.	15%	.	.	.	-4%
COc1cccc(/C=N/Nc2c(Cl)cncc2Cl)c1O	?	.	11%	28%	9.5µM*	.
CC[C@H](C)[C@@H](NC(=O)O[C@@H]1C(=O)c2ccc(OC)cc2O[C@H]1c1ccc2c(c1)OCO2)C(=O)OC	.	14%	.	.	.	-1%
CCN(CC)c1ccc(NC(=O)Nc2ccccc2C(F)(F)F)cc1	?	7%	0%	3.2µM*	-19%	-7%
Nc1ccccc1NC(=O)c1ccccc1N	11%	-3%	1%	17%	-23%	-5%
O=C(CCn1c(=O)c2cccn2c2ccc(F)cc21)NCCc1ccc(Cl)cc1	.	.	.	.	0%	.
CCOc1ccc(OCc2cccc(C(=O)N3CCCC3)c2)cc1	0.35µM*	2.8µM*	0.65µM*	0.45µM*	3µM*	-4%
COc1ccccc1CNC(=O)Cn1cc2c(n1)-c1c(oc(C(=O)N3CCOCC3)c1C)CC2	.	.	.	.	0%	.
Cc1ccc(-c2nc3cc(NC(=O)C(C)C)ccc3o2)cc1C	0.35µM*	?	?	0.13µM*	0.27µM*	?
Cc1cc(C)nc(N/N=C/C(Cl)=C/c2ccccc2)n1	?	-8%	?	?	13µM*	17%
Cc1ccc(C)c(N=Cc2c(O)c3ccccc3oc2=O)c1	-2%	.	1%	-1%	3µM*	.
CN(C)c1ccc(NC(=O)CSC2=Nc3ccccc3C3=NC(CCC(=O)NCc4cccs4)C(=O)N23)cc1 (stereo unspecified)	.	.	.	.	-1%	.
COC(=O)C1CCN(C(=O)CCCOc2ccccc2)CC1	?	.	2.6µM*	2.2µM*	4.8µM*	-7%
O=C(N/N=C/c1cccnc1)c1ccc([N+](=O)[O-])cc1Cl	-1%	.	-2%	-3%	?	.
CC(C)(C)C(=O)Nc1ccc(C(=O)OC2CCCCC2)cc1	1.4µM*	35µM*	?	1.4µM*	4.3µM*	-2%
Cc1ccc(OCC(=O)N2CCCCC2)c(Br)c1	?	20µM*	15%	?	?	2%
CCOc1ccc(CCNc2ncnc3onc(-c4ccc(Cl)cc4)c23)cc1	.	.	.	.	1%	.
CC(/C=C/C(=O)c1ccc(C)cc1)=C\c1ccccc1	?	-26%	18%	?	4.3µM*	5%
N#Cc1c(N2CCOCC2)nsc1-c1ccc(C(F)(F)F)cc1	?	.	?	?	7.6µM*	.
